GCN5L2 inh – inhibitors of human GCN5L2 histone acetyltransferase; Q92830; GCN5L2 HAT assay, ThioGlo1 CoA-SH fluorescence; Potency, µM (doses to about 58.9 µM), for inactives: top-dose activity change, negative = inhibition, usual class: inhibitors; 390,000 compounds, 0.21% hits; further: on the % scale 0 is the no-effect control and ±100 the full control effect
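Fluorescence readout, Ex340nm/Em540nm: ThioGlo1 (50uM final) reacts with free CoA thiol released as 20nM GCN5L2 acetylates H3(1-25) peptide (75uM) using acetyl-CoA (70uM). Compound and enzyme sat 15 min beforehand; 20 min room-temperature reaction.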
TSG101-PTAP inh – blocks PTAP/TSG101 interaction to inhibit HIV-1 budding; Q99816; Fluorescence polarization, FITC-PTAP peptide / Tsg101 binding; Potency, µM (titrated, usually from 115 µM), for inactives: at the highest dose activity change, negative = inhibition, most hits filed as inhibitors; 340,000 tested, under 10 active; AID 493005; active means well fitted inhibition curve with a large enough effect in the main read-out, with a control signal flat, not every such curve was filed as active; inconclusive means small, poorly fitted or top-dose-only effect, or effect the other way, or a change in a side signal; inactive means no such curve, though single readings can be large or run the other way; further: % of control where 0% means no effect
Target sequence (Q99816 whole entry, looked up): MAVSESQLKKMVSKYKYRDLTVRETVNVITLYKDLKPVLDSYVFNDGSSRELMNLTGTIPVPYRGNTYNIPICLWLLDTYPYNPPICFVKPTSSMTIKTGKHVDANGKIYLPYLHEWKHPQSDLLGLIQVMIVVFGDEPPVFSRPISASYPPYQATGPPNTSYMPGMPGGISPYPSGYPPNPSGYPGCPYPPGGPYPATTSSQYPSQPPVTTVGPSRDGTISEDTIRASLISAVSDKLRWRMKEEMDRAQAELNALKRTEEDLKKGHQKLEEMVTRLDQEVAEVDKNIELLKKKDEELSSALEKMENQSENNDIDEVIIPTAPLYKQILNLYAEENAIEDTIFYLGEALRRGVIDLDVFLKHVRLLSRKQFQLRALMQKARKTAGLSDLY
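Fluorescence polarization binding of Tsg101 binding domain (10 uM final) to FITC-labeled PTAP peptide (50 nM final) in HEPES pH 7.5 buffer with NaCl, Tween 20, EDTA, TCEP. Compounds added before peptide; binding 20 min at RT.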
USP1-UAF1 inh – USP1/UAF1 (human) deubiquitinase inhibition; 390,000 compounds, 0.23% hits; O94782; Potency, µM (doses to about 57.1 µM), inactives show at the top dose activity change, negative = inhibition, actives largely listed as inhibitors; recombinant USP1/UAF1, Ub-Rhodamine cleavage fluorescence; AID 743255; further: on the % scale 0 is the no-effect control and ±100 the full control effect; nearly all actives have a fitted effect of over 60% in size
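Step one: compound is pinned into 1nM USP1/UAF1 in HEPES pH 7.8 buffer with TCEP. Step two: 15 min room-temperature incubation. Step three: Ub-Rho (150nM final) starts cleavage, tracked by fluorescence over six one-minute reads.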
PLK1 PBD inh – blocks phosphopeptide binding to human PLK1 polo-box domain; 360,000 compounds, 2.8% hits; Potency, µM, inactives show max response, negative = inhibition, hits mostly inhibitors; P53350; Plk1 PBD binding of FITC phosphopeptide, fluorescence polarization; AID 720504; further: series mostly up to about 57 µM; on the % scale 0 is the no-effect control and ±100 the full control effect; nearly all actives have a fitted effect of over 65% in size
VDR inhibitor – inhibitors of human vitamin D receptor. Potency, µM, for inactives: max response, negative = inhibition, actives largely listed as inhibitors. 400,000 compounds, 0.93% hits. VDR-SRC2-3 peptide fluorescence polarization, 2 h; further: on the % scale 0 is the no-effect control and ±100 the full control effect
Target sequence (P11473 whole entry, looked up): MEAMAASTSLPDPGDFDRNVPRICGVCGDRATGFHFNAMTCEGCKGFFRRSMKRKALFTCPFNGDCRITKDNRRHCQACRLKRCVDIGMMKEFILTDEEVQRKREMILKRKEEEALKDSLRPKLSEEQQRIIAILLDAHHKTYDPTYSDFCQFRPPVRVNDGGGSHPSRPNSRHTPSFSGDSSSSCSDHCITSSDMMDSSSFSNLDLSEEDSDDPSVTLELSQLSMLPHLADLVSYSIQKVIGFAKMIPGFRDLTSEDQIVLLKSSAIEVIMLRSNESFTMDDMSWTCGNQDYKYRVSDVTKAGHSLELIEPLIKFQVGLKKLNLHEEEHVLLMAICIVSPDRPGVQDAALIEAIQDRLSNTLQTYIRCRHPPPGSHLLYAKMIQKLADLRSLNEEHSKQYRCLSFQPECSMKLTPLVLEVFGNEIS
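FP read-out; VDR + SRC2-3 coactivator peptide; 23 nl compound by pintool; 2 h RT incubation; reagents held at 4 deg C, protected from light.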
VDR inh confirm – inhibits human vitamin D receptor, primary hit validation; 840 compounds, 89% hits; Potency, µM, hits mostly inhibitors; VDR-coactivator inhibition assay, qHTS confirmation; AID 602199; shares compounds with VDR inhibitor
VDR FP – blocks human VDR-coactivator binding in fluorescein assay | shares compounds with VDR inhibitor | VDR-coactivator binding, fluorescein fluorescence polarization | Potency, µM (top dose mostly 57.1 µM), without a hit: at the top dose activity change, negative = inhibition, hits mostly inhibitors | 840 compounds, 48% hits | AID 602200
VDR bla reporter – confirmation of human vitamin D receptor inhibitors in reporter cells | Potency, µM (titrated, usually from 46.1 µM), inactives show at the highest dose activity change, negative = inhibition, actives largely listed as inhibitors | shares compounds with VDR inhibitor | 840 compounds, 23% hits | VDR beta-lactamase reporter cells, FRET ratio; cells co-treated with VDR agonist LG190178; further: on the % scale 0 is the no-effect control and ±100 the full control effect
VDR viability – counter-screen for vitamin D receptor inhibitors: cytotoxicity; shares compounds with VDR inhibitor; cytotoxicity counter-screen, cell viability, qHTS; Potency, µM (top dose mostly 48.3 µM), for inactives: at the top dose activity change, negative = cytotoxicity, hits mostly cytotoxic; 840 compounds, 18% hits;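 further: plate controls were DMSO for no effect and high-concentration cycloheximide for full effect; nearly all actives have a fitted effect of over 75% in size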
* = called active by the depositor; u = inconclusive; x = no result shown. Hits are enriched below; roughly 3% of the tested compounds scored in any of these assays. Unless noted, the call rests on the fitted dose curve; in most records, active means well fitted curve in the direction sought with a large enough effect; inconclusive means small, poorly fitted or top-dose-only effect, or another doubt; inactive means no such curve, though single readings can be large; an effect the other way counts as inactive or inconclusive. Potency means the concentration at half of the fitted maximal effect.

SMILES | GCN5L2 inh | TSG101-PTAP inh | USP1-UAF1 inh | PLK1 PBD inh | VDR inhibitor | VDR inh confirm | VDR FP | VDR bla reporter | VDR viability
Cc1ccc(/C=C2/SC(=O)NC2=S)o1 | u | -17.6% | -27.0% | 18.9µM* | 35.5µM* | 23.8* | 22.4µM* | 27.4% | -22.6%
Cc1ccc(C(C[N+](=O)[O-])n2nc(C)cc2C)cc1 (stereo unspecified) | -5.8% | -4.0% | -18.5% | 16.8µM* | 79.4µM* | 13.4* | 8.91µM* | u | u
Cc1ccc(N=Nc2ccc(N)cc2C)c(S(N)(=O)=O)c1 | 1.4% | -5.5% | -19.9% | u | -17.7% | x | x | x | x
O=C1C(Cl)=C(NCCN2CCOCC2)C(=O)c2ccccc21 | -17.1% | -2.7% | u | 0.1% | -13.2% | x | x | x | x
CCOC(=O)C1(Cc2ccc(OC)cc2)CCN(C(=O)c2cc(C)nn2C)CC1 | 2.4% | -4.5% | -6.8% | -12.7% | -4.4% | x | x | x | x
CCOC(=O)C1CCCN(S(=O)(=O)c2ccc3[nH]c(=O)oc3c2)C1 (stereo unspecified) | -4.4% | x | 7.5% | x | 11.2% | x | x | x | x
CC1CN(C(=O)CCC(=O)NCc2cccc(Cl)c2)c2ccccc2S1 (stereo unspecified) | -7.7% | x | -24.0% | x | -0.7% | x | x | x | x
Oc1ccc(CNc2cccc(C(F)(F)F)c2)c2cccnc12 | -8.3% | x | x | x | x | x | x | x | x
Cc1ccc(S(=O)(=O)NCC(C)n2nc(C)cc2C)cc1 (stereo unspecified) | -3.6% | u | 13.7% | 46.2% | -8.9% | x | x | x | x
O=C(Nc1ccc2nc(SCC(=O)N3CCc4ccccc43)sc2c1)c1cccc(F)c1 | -14.6% | x | -8.9% | x | 3.6% | x | x | x | x
Nc1nc2c(s1)CCc1c-2cnn1-c1ccccc1 | -29.0% | -1.8% | u | 2.67µM* | 20µM* | 4.47* | 3.98µM* | u | u
O=c1cc(-c2ccccc2)oc2c(O)c(O)ccc12 | u | x | x | x | 12.6µM* | 20* | 25.1µM* | 23.1µM* | u
O=C(c1ccccc1)C(CCC(CN1CCOCC1)C(=O)c1ccccc1)CN1CCOCC1 (stereo unspecified) | -0.8% | -2.8% | -20.3% | -7.4% | u | u | u | 20.6µM* | 28.6%
C#Cc1ccc(CN2CCC(Oc3cc(C(=O)NC4CC4)ccc3OC)CC2)cc1 | -5.6% | -0.6% | -10.2% | 6.8% | -21.7% | x | x | x | x
C=CCn1c(C)cc(C(=O)COC(=O)c2ccc(N)c([N+](=O)[O-])c2)c1C | -1.6% | -4.7% | -16.7% | 4.8% | u | x | x | x | x
Cc1ccc(NN2C(=O)C=C(c3ccccc3)C2=O)cc1 | -23.5% | -2.3% | -21.3% | 8.44µM* | 25.1µM* | 8.44* | u | u | -1.9%
Cc1onc(-c2ccccc2)c1C(=O)Nc1nnc(COc2ccc(Cl)cc2)s1 | u | -3.8% | -15.0% | 1.34µM* | 20µM* | 6.7* | u | -5.1% | -18.2%
Cc1nc2c(=O)[nH]c(=S)n(C)c2nc1C | u | -8.5% | -2.0% | 2.99µM* | 50.1µM* | 15* | u | -5.9% | u
CCS(=O)(=O)c1oc(-c2ccc(F)cc2)nc1S(=O)(=O)c1ccccc1 | -8.1% | x | u | x | 20µM* | 4.47* | 3.98µM* | 5.8µM* | 9.47µM*
Cc1cc(Br)cc2c1N(Cc1ccccc1OC(C)C)C(=O)C2=O | u | x | -29.1% | x | 12.6µM* | 3.98* | 3.55µM* | 23.1µM* | u
N#Cc1c(NC(=O)CSc2nc(-c3ccccc3)cc(C(F)(F)F)n2)sc2c1CCC2 | -2.3% | 0.6% | -16.7% | u | -2.3% | x | x | x | x
O=C(NNc1cc(Cl)cc(Cl)c1)c1sccc1Cl | x | x | x | x | 7.7% | x | x | x | x
COc1ccc(-n2cc(-c3ccc(Cl)cc3)[nH]c2=S)cc1 | -0.1% | 0.8% | -13.3% | -2.7% | -14.5% | x | x | x | x
CCOC(=O)c1ccc(S(=O)(=O)Nc2cc(S(=O)(=O)N3CCOCC3)ccc2O)cc1 | u | -5.6% | u | 5.32µM* | 44.7µM* | 8.44* | u | 0.3% | 2.6%
Nc1ccn(CCCNCC(c2ccccc2)c2ccccc2)c(=O)n1 | x | x | -5.2% | -4.5% | x | x | x | x | x
SMILES | GCN5L2 inh | TSG101-PTAP inh | USP1-UAF1 inh | PLK1 PBD inh | VDR inhibitor | VDR inh confirm | VDR FP | VDR bla reporter | VDR viability
COc1ccc(C(=O)NC2=NCCS2)cc1 | -14.1% | 1.8% | 3.7% | -7.2% | 17.3% | x | x | x | x
O=C(COC(=O)/C=C/c1ccccc1[N+](=O)[O-])NC1CCS(=O)(=O)C1 (stereo unspecified) | -9.8% | -11.4% | -1.1% | -8.6% | -6.7% | x | x | x | x
O=C(/C=C/c1cccnc1)/C=C/c1cccnc1 | -10.3% | -2.6% | -18.6% | -19.0% | 12.6µM* | 2.67* | -14.1% | 5.8µM* | 14.6µM*
Cc1ccc(-n2c(=O)[nH]c3ncccc3c2=O)cc1 | -3.0% | 2.5% | -9.3% | -8.4% | 0.3% | x | x | x | x
Cc1ccccc1NC(=O)CSCn1nnc2c(=O)[nH]c(Cc3ccc(F)cc3)nc21 | -1.6% | x | -13.9% | x | 1.6% | x | x | x | x
CC(=O)N1CCc2[nH]c3ccccc3c2C1 | 0.7% | -1.0% | -2.5% | -10.6% | 14.5% | x | x | x | x
COc1ccccc1CNc1cc(-c2ccoc2)ncn1 | -12.8% | x | x | x | 15.8µM* | u | -5.0% | 4.8% | 9.7%
Cc1ccc2nc3c(cc2c1)c(C)nn3-c1ccccc1 | -5.9% | -3.4% | -28.0% | 4.3% | 8.6% | x | x | x | x
CC1=NNC(=O)/C1=C\c1cn(-c2ccccc2)nc1-c1ccc(F)cc1 | -4.2% | 2.4% | u | 1.5µM* | 44.7µM* | 7.52* | u | 14.6µM* | 7.31µM*
CN(C)S(=O)(=O)c1ccc(C(=O)/C=C/c2cccnc2)cc1 | 0.3% | -0.7% | -15.3% | -2.6% | 20µM* | u | u | 21.3% | u
O=C(CSc1ccccc1)Nc1nnc(COc2ccc(Cl)cc2)s1 | u | 0.4% | -6.5% | 2.67µM* | 39.8µM* | 2.99* | u | 18.1% | 23.7%
O=C(/C(=C/c1ccncc1)n1ccnc1)c1ccc(Cl)cc1Cl | -6.9% | -2.4% | -6.2% | 26.7µM* | 79.4µM* | 12.6* | 12.6µM* | -20.2% | -7.2%
Cc1cc(C(Br)(Br)Br)nc2ccccc12 | x | x | x | x | x | 14.1* | 14.1µM* | 13µM* | 16.8µM*
CC(C)Oc1ccc(C(=O)NC2=NCCS2)cc1 | -12.6% | -1.3% | -17.4% | 26.7µM* | 79.4µM* | 23.8* | u | 15.0% | 25.3%

Assay outcomes from PubChem BioAssay.
